Results filed as inconclusive are left out. Entries that show only a call come without a potency. Calls of active or inactive are those of the source. Unless noted, calls follow the shape of the dose curve; as a rule, active = well fitted curve in the direction sought with a large enough effect; inconclusive = small, poorly fitted or top-dose-only effect, or another doubt; inactive = no such curve, though single readings can be large; an effect the other way counts as inactive or inconclusive.
What was measured:
[1] = qHTS profiling of the MIPE4 collection as inhibitors of Plasmodium falciparum (DD2) proliferation (Rep 2) (AID 743346; call rule not given here); conditions: P. falciparum Dd2 in erythrocytes, SYBR Green DNA, 72 h; at 28.5 µM unless noted
In short: (§1)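 Erythrocytes infected with P. falciparum (0.3% parasitemia, 2.5% hematocrit) incubated with compounds 72 h at 37 C, 5% CO2. Lysis with saponin/Triton buffer containing SYBR Green I, overnight at room temperature in the dark; DNA fluorescence (485/535 nm) normalised to 0.29 uM artemisinin and DMSO.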

[2] = qHTS profiling of the MIPE4 collection as inhibitors of Plasmodium falciparum (HB3) proliferation (AID 743347; call rule not given here); conditions: P. falciparum HB3 in erythrocytes, SYBR Green DNA, 72 h; at 28.5 µM unless noted
In short: as §1

[3] = High-throughput drug toxicity screening in the BPDCN cell line Gen2.2 (AID 1224824; call rule not given here;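 also: cells exposed to compounds for 48 h before reading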); conditions: Gen2.2 BPDCN cells; at 45.8 µM (top of the series) unless noted
In short: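 CellTiter-Glo luminescence after 48 h compound exposure of Gen2.2 cells; percent activity set with DMSO as 100% and bortezomib (9.2 uM final) as 0%. Cells seeded at 500 per well, RPMI + 10% FBS, 37 °C.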

[4] = High-throughput drug toxicity screening in the BPDCN cell line Cal-1 (AID 1224825; call rule not given here); conditions: Cal-1 BPDCN cell viability, qHTS; at 45.8 µM (top of the series) unless noted
In short: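 500 Cal-1 cells/well, RPMI + glutamine + 10% FBS (phenol red-free); cpd added by pin tool; 48 h, 37C, 5% CO2; CTG 15 min RT, lumi read. Normalised: DMSO 100%, bortezomib 9.2 uM 0%.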

[5] = qHTS assay for measurement of the activity of small molecule inhibitors on Zika virus induced Caspase-3 activity in human iPSC derived neural progenitor cells (hNPCs) (AID 1224857); also: nearly all actives have a fitted effect of over 65% in size
In short: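 Human iPSC-derived neural progenitor cells pretreated 1 hr with compounds, then infected with Zika virus (2 FFU/cell) for 6 hours at 37 C. Caspase-3/7 measured by Caspase-Glo luminescence; % inhibition calculated from induction scaled to uninfected (0%) and infected (100%) wells.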

[6] = qHTS assay for measurement of the activity of small molecule inhibitors on Zika virus induced Caspase-3 activity in human astrocytoma cells (AID 1224859)
In short: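 SNB-19 astrocytoma cells, 250/well, pretreated 1 h with compounds, then Zika virus at 2 FFU/cell for 6 h at 37 C; Caspase-Glo 3/7 luminescence after 30 min; percent inhibition normalised to uninfected and infected controls.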

[7] = qHTS Screen of the MIPE 4.0 Collection Against Ewings Sarcoma (RDES) (AID 1259252); also: nearly all actives have a fitted effect of over 35% in size; also: potency is read from the fitted curve at half-maximal effect
In short: (§2)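 Cells plated in serum-containing RPMI (5% FBS) and treated with compound dilutions for 48 h. Readout luminescent viability; normalization relied on vehicle (no inhibition) and media-only columns (full inhibition).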

[8] = qHTS Screen of the MIPE 4.0 Collection Against Ewings Sarcoma (TC71) (AID 1259253); also: nearly all actives have a fitted effect of over 40% in size; also: potency is read from the fitted curve at half-maximal effect
In short: as §2

[9] = qHTS Screen of the MIPE 4.0 Collection Against Ewings Sarcoma (EW8) (AID 1259255); also: nearly all actives have a fitted effect of over 35% in size; also: potency is read from the fitted curve at half-maximal effect
In short: as §2

[10] = qHTS Screen of the MIPE 4.0 Collection Against Ewings Sarcoma (TC32) (AID 1259256); also: nearly all actives have a fitted effect of over 45% in size; also: potency is read from the fitted curve at half-maximal effect
In short: as §2

[11] = qHTS assay to identify small molecule inhibitors of chordoma cells - UCH-2 (AID 1259356)
[12] = qHTS profiling of the MIPE4 collection as inhibitors of Plasmodium falciparum (DD2) proliferation (AID 743345; call rule not given here); conditions: P. falciparum Dd2 in erythrocytes, SYBR Green DNA, 72 h; at 28.5 µM unless noted
In short: as §1

[13] = qHTS assay to identify small molecule inhibitors of chordoma cells - UCH-1 (AID 1259355); also: nearly all actives have a fitted effect of over 55% in size
In short: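 Seed 800 cells per well; incubate overnight at 37 C, 5% CO2. Add test compounds (15 concentrations), then the auranofin–topoisomerase-agent combination. Incubate 48hr, add CellTiter-Glo, wait 30min, read luminescence.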

[14] = qHTS profiling of the MIPE4 collection as inhibitors of Plasmodium falciparum (3D7) proliferation (AID 743344; call rule not given here); conditions: P. falciparum 3D7 in erythrocytes, SYBR Green DNA fluorescence, 72 h; at 28.5 µM unless noted
In short: as §1

## NC(=O)c1cccnc1
[1]
  parasite growth, % of control (lower = inhibition): 122%
[2]
  growth, % of control: 105%
[3]
  cell viability, % of control (lower = more cytotoxic): 114%
[4]
  viability (% of control): 101%
[5]
  Potency: inactive
[6]
  Potency: inactive
[7]
  Potency: inactive
[8]
  Potency: inactive
[9]
  Potency: inactive
[10]
  Potency: inactive
[11]
  Potency: inactive

## CCc1c2c(nc3ccc(OC(=O)N4CCC(N5CCCCC5)CC4)cc13)-c1cc3c(c(=O)n1C2)COC(=O)[C@]3(O)CC
[12]
  parasite growth remaining, % of DMSO control (lower = more inhibition): 59.3%
[1]
  parasite growth, % of control (lower = inhibition): 67.7%
[3]
  cell viability, % of control (lower = more cytotoxic): 21.9%
[4]
  viability (% of control): 8.86%
[5]
  Potency: inactive
[6]
  Potency: inactive
[7]
  Potency: 332 nM (active)
[8]
  Potency: 332 nM (active)
[9]
  Potency: 469 nM (active)
[10]
  Potency: inactive
[13]
  Potency: inactive
[11]
  Potency: inactive

## CNNCc1ccc(C(=O)NC(C)C)cc1
[14]
  parasite growth, % of DMSO control: 72.9%
[1]
  parasite growth, % of control (lower = inhibition): 68.8%
[2]
  growth, % of control: 68.9%
[3]
  cell viability, % of control (lower = more cytotoxic): 284%
[4]
  viability (% of control): 78.4%
[5]
  Potency: inactive
[6]
  Potency: inactive
[7]
  Potency: inactive
[8]
  Potency: inactive
[9]
  Potency: inactive
[10]
  Potency: inactive
[13]
  Potency: inactive
[11]
  Potency: inactive

## CCCc1nc(C)c2c(=O)[nH]c(-c3cc(S(=O)(=O)N4CCN(CC)CC4)ccc3OCC)nn12
[12]
  parasite growth remaining, % of DMSO control (lower = more inhibition): 12.3%
[1]
  parasite growth, % of control (lower = inhibition): 33.2%
[3]
  cell viability, % of control (lower = more cytotoxic): 5.18%
[4]
  viability (% of control): 4.45%
[5]
  Potency: inactive
[6]
  Potency: inactive
[7]
  Potency: 7430 nM (active)
[8]
  Potency: 8330 nM (active)
[9]
  Potency: 3720 nM (active)
[10]
  Potency: 9.35 µM (active)
[13]
  Potency: inactive
[11]
  Potency: inactive

## CN(C)CCc1c[nH]c2ccc(C[C@H]3COC(=O)N3)cc12
[14]
  parasite growth, % of DMSO control: 107%
[12]
  parasite growth remaining, % of DMSO control (lower = more inhibition): 92.5%
[1]
  parasite growth, % of control (lower = inhibition): 73.2%
[2]
  growth, % of control: 91.4%
[3]
  cell viability, % of control (lower = more cytotoxic): 88.7%
[4]
  viability (% of control): 99.9%
[5]
  Potency: inactive
[6]
  Potency: inactive
[7]
  Potency: inactive
[8]
  Potency: inactive
[9]
  Potency: inactive
[10]
  Potency: inactive
[11]
  Potency: inactive

## CC(C)(C)C(=O)OCOP(=O)(COCCn1cnc2c(N)ncnc21)OCOC(=O)C(C)(C)C
[12]
  parasite growth remaining, % of DMSO control (lower = more inhibition): 96.8%
[1]
  parasite growth, % of control (lower = inhibition): 97.4%
[3]
  cell viability, % of control (lower = more cytotoxic): 3.53%
[4]
  viability (% of control): 2.56%
[5]
  Potency: inactive
[6]
  Potency: inactive
[7]
  Potency: 372 nM (active)
[8]
  Potency: 833 nM (active)
[9]
  Potency: 209 nM (active)
[10]
  Potency: inactive
[13]
  Potency: inactive
[11]
  Potency: inactive

## C#CCN[C@@H]1CCc2ccccc21
[14]
  parasite growth, % of DMSO control: 95.8%
[1]
  parasite growth, % of control (lower = inhibition): 95.4%
[2]
  growth, % of control: 103%
[3]
  cell viability, % of control (lower = more cytotoxic): 153%
[4]
  viability (% of control): 57.2%
[5]
  Potency: inactive
[6]
  Potency: inactive
[7]
  Potency: inactive
[8]
  Potency: inactive
[9]
  Potency: inactive
[10]
  Potency: inactive
[13]
  Potency: inactive
[11]
  Potency: inactive

## CN1CCN(c2c(F)cc3c(=O)c(C(=O)O)cn(CCF)c3c2F)CC1
[12]
  parasite growth remaining, % of DMSO control (lower = more inhibition): 95.4%
[1]
  parasite growth, % of control (lower = inhibition): 106%
[3]
  cell viability, % of control (lower = more cytotoxic): 140%
[4]
  viability (% of control): 98.4%
[5]
  Potency: inactive
[6]
  Potency: inactive
[7]
  Potency: inactive
[8]
  Potency: inactive
[9]
  Potency: inactive
[10]
  Potency: inactive
[13]
  Potency: inactive
[11]
  Potency: inactive

## CN1CCN(c2c(F)cc3c(=O)c(C(=O)O)cn4c3c2OCN4C)CC1
[1]
  parasite growth, % of control (lower = inhibition): 77.3%
[2]
  growth, % of control: 73.2%
[3]
  cell viability, % of control (lower = more cytotoxic): 170%
[4]
  viability (% of control): 117%
[5]
  Potency: inactive
[6]
  Potency: inactive
[7]
  Potency: inactive
[8]
  Potency: inactive
[9]
  Potency: inactive
[10]
  Potency: inactive
[13]
  Potency: inactive
[11]
  Potency: inactive

Reference: PubChem BioAssay (NCATS)
